Assay outcomes as filed in PubChem BioAssay.
KCNQ2 block: rat KCNQ2 potassium channel inhibitors, primary screen, cell-based, CHO-K1, FluxOR thallium flux, B-score | Potassium voltage-gated channel subfamily KQT member 2 (Rattus norvegicus), O88943 | 20 min; hits give low values | B-score at 10 µM | 1.1% of 310,000 active | AID 2156, 2009;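 active = fluorescence ratio B-score at most minus 3 library SDs, with starting brightness B-score within 2 library SDs, cut at about -5.5 in these data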
KCNQ2 pot: potentiators of rat KCNQ2 potassium channel; Potassium voltage-gated channel subfamily KQT member 2 (Rattus norvegicus), O88943; CHO-K1 KCNQ2, FluxOR thallium flux fluorescence; hits give high values; B-score at 10 µM; 0.54% of 310,000 active;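 active = fluorescence ratio B-score at least 3 SD of library B-scores, with initial fluorescence B-score within 3 of them, cut at about 5.3 in these data; same plate scores as AID 2156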;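 also: B-score of peak minus minimum over baseline fluorescence ratio after K+ and Tl+ stimulus; positive B-score means potentiation of KCNQ2 with more thallium influx and brighter signal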
Kir21 confirm: mouse Kir2.1 channel blockers, retest, confirmation, cell-based, FluxOR thallium flux, duplicate. shares compounds with KCNQ2 pot. Kir2.1-expressing cells, FluxOR thallium flux fluorescence; hits give low values. Tl flux remaining, % of negative control (hits give low values), % at 10 µM. 41% of 2,300 active. AID 2032, 2009;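 active = Primary-screen hit whose thallium flux fell at least 3 control SD below untreated wells in both duplicates, with normal baseline fluorescence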
Target sequence (P35561 whole entry, looked up): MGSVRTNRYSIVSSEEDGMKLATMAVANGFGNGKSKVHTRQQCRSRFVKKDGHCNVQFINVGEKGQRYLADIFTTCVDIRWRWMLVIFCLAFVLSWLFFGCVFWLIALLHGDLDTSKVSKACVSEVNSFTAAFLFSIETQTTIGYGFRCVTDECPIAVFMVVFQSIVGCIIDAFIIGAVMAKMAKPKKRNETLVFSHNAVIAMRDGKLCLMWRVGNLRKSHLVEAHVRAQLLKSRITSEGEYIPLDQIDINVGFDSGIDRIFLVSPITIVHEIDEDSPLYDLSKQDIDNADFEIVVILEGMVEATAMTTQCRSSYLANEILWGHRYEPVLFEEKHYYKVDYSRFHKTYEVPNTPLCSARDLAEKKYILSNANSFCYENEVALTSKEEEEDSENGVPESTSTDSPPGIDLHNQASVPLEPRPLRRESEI
HEK293 ctr: alters thallium flux in parental HEK293 cells, Kir2.1 counter-screen; 19% of 2,300 active; shares compounds with KCNQ2 pot; FluxOR signal as % of negative control (100 = no effect), % at 10 µM; FluxOR thallium flux fluorescence; 0% = unstimulated blank wells;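 active = dye signal at least 3 control SD above or below untreated wells in both duplicates, raw fluorescence within 3, either direction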;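 also: percent is based on the flux ratio of peak minus minimum fluorescence over baseline F0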
CHO-K1 Tl ctr: nonspecific thallium flux increase in parental CHO-K1, confirmation, counter-screen for KCNQ2 potentiator project, cell-based, FluxOR thallium flux, duplicate; activity increase over 3SD of controls, % at 10 µM; shares compounds with KCNQ2 pot; AID 2282, 2010; parental CHO-K1 cells, FluxOR thallium flux fluorescence; zero = vehicle mean+3SD, 100% = vehicle-minus-blank window; 43% of 1,200 active;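 active = signal rise of at least 3 SD above the untreated control mean, in both duplicate wells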;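 also: counter screen of KCNQ2 potentiator hits so any rise reflects channel-independent effects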
KCNQ1 pot spec: human KCNQ1 channel potentiation off-target, confirmation, selectivity assay for KCNQ2 potentiator project, cell-based, CHO, FluxOR thallium flux; CHO KCNQ1 stable, FluxOR thallium flux fluorescence; beyond 3SD, as % of vehicle-control signal; activation over 3SD threshold, % at 10 µM; shares compounds with KCNQ2 pot; 28% of 1,200 active; AID 2283, 2010;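 active = fluorescence ratio rise of at least 3 SD of vehicle wells above their mean, in both replicate wells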
KCNQ2 pot conf: rat KCNQ2 channel potentiators, confirmation, cell-based, CHO, FluxOR thallium flux, duplicate | 68% of 1,200 active | CHO-KCNQ2 cells, FluxOR thallium flux fluorescence | potentiation, less the hit threshold, % at 10 µM | shares compounds with KCNQ2 pot;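 active = fluorescence ratio rising 3 SD or more over the vehicle control mean in both replicates, plus primary screen hit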;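 also: peak minus minimum thallium fluorescence divided by baseline after K/Tl stimulus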
Kir2-1 sel: mouse Kir2.1 channel activation off-target, confirmation, selectivity assay for KCNQ2 potentiator project, cell-based, HEK293, FluxOR thallium flux | HEK293 Kir2.1, FluxOR thallium flux fluorescence | shares compounds with KCNQ2 pot | AID 2345, 2010 | 2% of 1,200 active | activity over 3SD threshold, % at 10 µM;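 active = fluorescence ratio rise of at least 3 SD above the vehicle-control mean, seen in both replicates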
KCNQ2 W236L MoA: potentiators of retigabine-insensitive KCNQ2 W236L, mechanism study for KCNQ2 potentiator project, cell-based, rat KCNQ2 W236L, CHO, automated patch clamp; shares compounds with KCNQ2 pot; automated patch clamp current; current increase over 3SD of negative controls (%), hits give high values, % at 25 µM; 10% of 940 active; AID 2558, 2010;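 active = current increase at least 3 SD of the untreated controls above them in both duplicate recordings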
Each line names hits and unclear results; the compound was inactive in the other large screens (follow-up assays come after a bar, where shown). Only some compounds are listed: those with a hit (about 1.6% of all), similar ones and a draw of the others.

c1ccc(-c2nc3c(ccc4ccccc43)[nH]2)nc1	KCNQ2 pot 8.4 | Kir21 confirm inactive | HEK293 ctr inactive | CHO-K1 Tl ctr 31 | KCNQ1 pot spec 6.1 | KCNQ2 pot conf 47 | Kir2-1 sel inactive | KCNQ2 W236L MoA inactive
CN(C)S(=O)(=O)Nc1cccc(NC(=O)CC23CC4CC(CC(C4)C2)C3)c1	KCNQ2 pot 7.85 | Kir21 confirm inactive | HEK293 ctr inactive | CHO-K1 Tl ctr 7.1 | KCNQ1 pot spec 6.3 | KCNQ2 pot conf inactive | Kir2-1 sel inactive | KCNQ2 W236L MoA inactive
CN(Cc1ccccc1)CC(O)COc1ccc(CNCc2ccc(Cl)s2)cc1 (configuration not stated)	none (no result: KCNQ2 pot) | Kir21 confirm 23.5% | HEK293 ctr inactive
COC(=O)c1c(NC(=O)COC(=O)Cn2cnc3ccccc32)sc2c1CCCC2	none (no result: KCNQ2 pot)
COCCN1C(=S)N[C@@H](c2cccc(F)c2)C(C(=O)OC)=C1C	none (no result: KCNQ2 pot) | Kir21 confirm 41% | HEK293 ctr inactive
O=c1[nH]c(=O)n(Cc2ccccc2)c2nc(-c3ccc(C(F)(F)F)cc3)n(CCO)c12	none
C=CCOc1ccc(/C=C2\SC(=S)N(NS(=O)(=O)c3ccc(C)cc3)C2=O)cc1	KCNQ2 pot 7.7 | Kir21 confirm inactive | HEK293 ctr 158.5% | CHO-K1 Tl ctr 16.8 | KCNQ1 pot spec inactive | KCNQ2 pot conf 17.1 | Kir2-1 sel inactive | KCNQ2 W236L MoA inactive
CCCCOc1ccc(C(=O)N/C(=C\c2cccc([N+](=O)[O-])c2)C(=O)OCCC)cc1	none (no result: KCNQ2 pot)
CCOc1ccccc1N1C(=O)c2ccc(S(=O)(=O)c3ccc(C(=O)O)cc3)cc2C1=O	none
COCCCNC(=O)CSc1nc2cc(S(=O)(=O)N3CCCCC3)ccc2o1	none
Cc1cc(CSCc2ccc(Cl)cc2)no1	none (no result: KCNQ2 pot)
Cc1c(C)c2cc(Cl)c(OCC(=O)NCCCn3ccnc3)cc2oc1=O	none (no result: KCNQ2 pot)
Cc1ccc(Nc2cc(C)nc3c(C)cccc23)cc1	none | Kir21 confirm 35.5% | HEK293 ctr inactive
COc1ccccc1C1(CCNC(C)c2cccs2)CCOC(C(C)C)C1 (configuration not stated)	none | Kir21 confirm 40% | HEK293 ctr 72%
O=C(c1cc(Cl)ccc1O)N1CCN(S(=O)(=O)c2cccs2)CC1	none
O=C(CCNc1ccc(F)cc1)c1cccc([N+](=O)[O-])c1	none (no result: KCNQ2 pot)
NC(=O)c1ccc(CSc2nc3ccccc3s2)cc1	none
NS(=O)(=O)c1cccc(NC(=O)COC(=O)CC2CC3CCC2C3)c1 (configuration not stated)	none
CC(=O)NCC(=O)NC1CC(C)(C)Cc2c1cnn2-c1ccccc1 (configuration not stated)	none (no result: KCNQ2 pot)
Cc1ccc(OCC(O)Cn2c(=N)n(Cc3ccccc3)c3ccccc32)cc1 (configuration not stated)	none (no result: KCNQ2 pot) | Kir21 confirm 38% | HEK293 ctr inactive
Fc1ccc(-c2csc(NC(=S)Nc3ccccc3)n2)cc1	KCNQ2 pot 8.78 | Kir21 confirm inactive | HEK293 ctr inactive | CHO-K1 Tl ctr 26.5 | KCNQ1 pot spec inactive | KCNQ2 pot conf inactive | Kir2-1 sel inactive | KCNQ2 W236L MoA inactive
Fc1ccccc1-c1nc(-c2ccc(Cl)cc2)no1	none (no result: KCNQ2 pot)
COc1nc(N)nc(NC(=O)c2cccs2)c1N=O	none
CCc1ccc(C2C(C#N)=C(N)N(N(C)C)C3=C2C(=O)CCC3)cc1 (configuration not stated)	none (no result: KCNQ2 pot)
O=C(Nc1cccc(OC(F)(F)F)c1)c1ccc(Br)o1	KCNQ2 pot 11 | Kir21 confirm inactive | HEK293 ctr inactive | CHO-K1 Tl ctr 12 | KCNQ1 pot spec inactive | KCNQ2 pot conf inactive | Kir2-1 sel inactive | KCNQ2 W236L MoA 22%
O=C(CSc1nc2ccccc2c(=O)n1NC(=O)Cc1ccccc1)NCc1ccccc1	none
CC(C)[C@H](NC(=O)OC(C)(C)C)C(=O)NCC1CCC(C(=O)N[C@@H](Cc2ccccc2)C(=O)O)CC1 (some centres not stated)	none
O=C1CCC(C(=O)Nc2cc(C(F)(F)F)ccc2-n2cncn2)=NN1	none
O=C1CN(C(=O)COC(=O)CNS(=O)(=O)/C=C/c2ccccc2)c2ccccc2N1	none
COc1ccc2c(c1OC)C(=O)OC2n1c(O)c(N=NC(C)=O)c2ccccc21 (configuration not stated)	none
Cc1ccccc1NC1=C/C(=N\S(=O)(=O)c2ccc(C(=O)O)cc2)c2ccccc2C1=O	KCNQ2 pot 7.2 | Kir21 confirm inactive | HEK293 ctr inactive | CHO-K1 Tl ctr inactive | KCNQ1 pot spec inactive | KCNQ2 pot conf 8.9 | Kir2-1 sel inactive | KCNQ2 W236L MoA 16%
CNC[C@H](CC1CCCCC1)NC[C@H](Cc1ccccc1)NCCC12CC3CC(CC(C3)C1)C2	none | Kir21 confirm inactive | HEK293 ctr inactive
COc1ccc(OC)c(NC(=O)COC(=O)CN(C)S(=O)(=O)c2ccc(C)cc2)c1	none (no result: KCNQ2 pot)
O=C(NCc1cccnc1)Nc1cccc(C(F)(F)F)c1	none
CSc1ccccc1OCc1cc(C(=O)NCCc2ccco2)no1	none
O=C(NNC(=S)NC(=O)c1ccc(Br)cc1)c1cccc([N+](=O)[O-])c1	KCNQ2 pot 7.6 | Kir21 confirm inactive | HEK293 ctr inactive | CHO-K1 Tl ctr inactive | KCNQ1 pot spec inactive | KCNQ2 pot conf inactive | Kir2-1 sel inactive
